HTR5A inv ag: HTR5A inverse agonists in luminescence cell assay, primary screen, counter-screen for OPRM1-OPRD1 heterodimer inverse agonist project, full-deck HTS. AID 504634, 2011. 5-hydroxytryptamine receptor 5A (Homo sapiens), P47898. HTR5A cell line, inverse agonism. 340,000 tested, 0.083% active. inhibition, % at 9.3 µM; in the data active means inhibition mostly above about 23%, no sharp cut-off; inactive means mostly below about 18%
Target sequence (P47898 whole entry, looked up): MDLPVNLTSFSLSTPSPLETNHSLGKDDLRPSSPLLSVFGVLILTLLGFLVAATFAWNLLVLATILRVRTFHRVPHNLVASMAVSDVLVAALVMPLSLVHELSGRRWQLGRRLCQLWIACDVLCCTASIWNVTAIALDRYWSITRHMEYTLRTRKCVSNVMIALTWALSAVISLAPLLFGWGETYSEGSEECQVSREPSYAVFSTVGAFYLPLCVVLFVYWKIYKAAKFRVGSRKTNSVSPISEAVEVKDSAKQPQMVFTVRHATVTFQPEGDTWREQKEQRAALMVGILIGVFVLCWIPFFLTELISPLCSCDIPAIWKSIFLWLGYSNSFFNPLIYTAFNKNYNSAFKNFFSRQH
OPRM1-OPRD1 ag: agonists of OPRM1-OPRD1 heterodimerization, primary screen, cell-based, luminescence; activation, % at 9.3 µM; 340,000 tested, 0.3% active; cells; Mu-type opioid receptor (Homo sapiens) + Delta-type opioid receptor (Homo sapiens), …; in the data active means activation above about 18%
HTR5A ag ctr: HTR5A agonists in luminescence cell assay, primary screen, counter-screen for OPRM1-OPRD1 heterodimer agonist project, full-deck HTS. AID 504692, 2011. activation, % at 9.3 µM. cell-based. 340,000 tested, 0.61% active; in the data active means activation mostly above about 9.5%, no sharp cut-off; inactive means mostly below about 7.6%
MOR-DOR inv ag: inverse agonists of MOR-DOR heterodimerization, primary screen, cell-based, luminescence | Mu-type opioid receptor (Homo sapiens) + Delta-type opioid receptor (Homo sapiens), … | cell-based MOR-DOR heterodimer luminescence, inverse agonism | inhibition, % at 9.3 µM | 340,000 tested, 0.21% active | AID 504357, 2011; in the data active means inhibition above about 22%, passing the limit was not always enough
A1 inh: caspase 3/7 activation in MEF A1-2A-BIM cells, primary screen, A1 inhibitor project, cell-based, luminescence, HTS; Caspase-Glo 3/7 luminescence, 3 h; percent of clofoctol response, vehicle zero; caspase activation, % (test concentration not listed); 330,000 tested, 0.066% active; AID 2462, 2010;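 active means over half of replicate activation scores above 10%, or exactly half above 10 with the replicate mean above 10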
Of the large screens only hits and unclear results are named; the others gave an inactive call. In the library only some 1.1% were active in any assay of this set; here they are far more common.

Fc1ccc(-c2cnc3n2CCCCC3)cc1	none
CCOc1ccc(S(=O)(=O)N/N=C(\C)c2ccc(OC)cc2OC)cc1	none
O=C(COC(=O)COc1ccc(Cl)cc1)Nc1ncc(Br)s1	none (no result: A1 inh)
CN(CCCC(=O)O)S(=O)(=O)c1ccc2c(c1)C(=O)c1cc(S(=O)(=O)N(C)CCCC(=O)O)ccc1-2	none
CN(C)c1ccc(C(=O)/C=C/c2cccnc2)cc1	HTR5A ag ctr 9.2
O=C(NC1CCCC(C(F)(F)F)C1)c1ccc([N+](=O)[O-])o1 (centres undefined)	HTR5A ag ctr 14.3
O=C(NCc1cccnc1)c1ccc2c(c1)OCO2	none
O=c1[nH]c2ccc([N+](=O)[O-])cc2[nH]1	none (no result: A1 inh)
CCOc1cc(CNc2ccc3c(c2)OCCO3)cc(Br)c1OCC	none
COc1ccc(/C(C)=N/NS(=O)(=O)c2cc(C)ccc2C)c(OC)c1	HTR5A ag ctr 13.4
CSc1ccccc1NC(=O)c1csc(C)c1	none
CN1C(C(=O)NCC2CC2)CC2Cn3c(nc4cc(Cl)c(Cl)cc43)C21 (centres undefined)	none
S=c1[nH]c(-c2ccccc2)cs1	HTR5A ag ctr 10.2
O=C(NCC(c1ccc(F)cc1)N1CCOCC1)c1cc(F)c(F)c(F)c1F (centres undefined)	none
CC1=Nc2cc(C(=O)NCCCN3CCOCC3)ccc2Sc2c(C)ccc(C)c21	HTR5A ag ctr 10.0
Cc1oc(-c2ccc(Cl)cc2)nc1CN1CCC(C(=O)N2CCc3ccccc3C2)CC1	none
CCC1Nc2ncnc(N3CCN(c4ccccn4)CC3)c2N(Cc2ccc(Br)cc2)C1=O (centres undefined)	HTR5A inv ag 80.5, MOR-DOR inv ag 85.9
COc1ccc(OC)c(C=Nc2ccccc2-c2nc3ccccc3[nH]2)c1	none
CCC(C)N(C(=O)CSc1nc(-c2ccccc2)cs1)C1CCS(=O)(=O)C1 (centres undefined)	none
COc1cccc2cc(-c3nnc(SCC(=O)Nc4ccc(NC(C)=O)cc4)n3C)oc12	none
Cc1ccc(S(=O)(=O)N(C)Cc2ccc(C(=O)NN=C(CC(C)C)CC(C)C)cc2)cc1	none
c1ccc2c(c1)CC/C2=N/Nc1nc2ccccc2[nH]1	HTR5A ag ctr 12
CC(=O)Nc1sc(N/N=C/c2ccccc2)nc1-c1ccc(C)cc1	HTR5A ag ctr 12.7
COc1ccccc1N(C(=O)CCl)c1cn(C(C)=O)c2ccccc12	OPRM1-OPRD1 ag 50, HTR5A ag ctr 39
CCO[C@H]1OC(C(=O)Nc2ccccc2)=C[C@@H](c2coc3ccccc3c2=O)[C@@H]1CCCO	none
O=C(CCl)N(c1ccccc1)C1CCCCC1	OPRM1-OPRD1 ag 32.6, HTR5A ag ctr 42.1
CCOc1cc(/C=N/N=C(\N)c2nonc2N)cc(Br)c1OCc1cccc2ccccc12	A1 inh 6.4
Cc1cc(-n2c(SCC(=O)Nc3ccc(F)c(F)c3)nc3n[nH]c(C)c3c2=N)ccc1Cl	HTR5A ag ctr 9.8
Cc1ccc2nc(NC(=O)CSCc3ccccc3)sc2c1	HTR5A ag ctr 10
CCN1CCN(C(=O)/C=C/c2ccc(C(C)C)cc2)CC1	none
Cc1ccc(S(=O)(=O)Nc2nc(C)c(C(=O)N/N=C/c3ccccc3)s2)cc1	HTR5A ag ctr 13.1
CCC1Nc2ncnc(N3CCCCC3)c2N(Cc2ccc(Cl)cc2)C1=O (centres undefined)	none
O=C(/C=C/c1ccc2c(c1)OCCO2)c1ccccc1	none (no result: HTR5A inv ag, OPRM1-OPRD1 ag, HTR5A ag ctr, MOR-DOR inv ag)
O=C(NC1CCCCC1)c1ccc([N+](=O)[O-])o1	none
C/C(=N\NC(=O)CC#N)c1ccc(Oc2ccccc2)cc1	none
O=[N+]([O-])c1ccc2[nH]ncc2c1	HTR5A ag ctr 12.2
O=C(Cc1coc2ccc3ccccc3c12)N1CCN(c2ncccn2)CC1	none
Cc1ccc(S(=O)(=O)N(C)C)cc1NC(=O)COC(=O)/C=C/c1cnc2ccccc2n1	HTR5A ag ctr 14.2
Cc1ncc(CO)c2c1Oc1nc(-c3ccccc3F)nc(SCC(=O)N(C)c3ccccc3)c1C2	OPRM1-OPRD1 ag 20, HTR5A ag ctr 12
COc1ccccc1N/C=C(\C#N)c1nc2ccccc2[nH]1	HTR5A ag ctr 12.6
COC(=O)[C@]1(Cc2ccccc2)N[C@H](CN(C)C(=O)Nc2ccc(C)cc2)[C@@H]2C(=O)N(C)C(=O)[C@@H]21	none
COc1c(F)c(F)c(C(=O)Nc2ccc(N3CCN(Cc4ccccc4)CC3)cc2)c(F)c1F	HTR5A ag ctr 9.8
CCOC(=O)N1CCN(c2ncnc3c2[nH]c2ccc(OC)cc23)CC1	none
C=CCNc1nc(N(c2ccccc2)c2ccccc2)nc(-n2ccnc2)n1	HTR5A ag ctr 12.4
CCCCCCC/C=N/Nc1nnc(Cc2ccccc2)c(=O)[nH]1	none
CCC(C)N(C(=O)COC(=O)c1cc([N+](=O)[O-])ccc1N)C1CCS(=O)(=O)C1 (centres undefined)	none
COc1ccc(-c2ccc(SCC(=O)Nc3nccs3)nn2)cc1OC	none
Cc1cc(=O)oc(C)c1C(=O)Nc1cccnc1Cl	none
COc1ccc(OC)c2sc(N(CCN(C)C)C(=O)/C=C/c3cccs3)nc12	none
CCOC(=O)C1(Cc2cccc(F)c2)CCN(Cc2ccon2)CC1	none (no result: HTR5A inv ag, OPRM1-OPRD1 ag, HTR5A ag ctr, MOR-DOR inv ag)
CCC1Nc2ncnc(N3CCN(c4ccccn4)CC3)c2N(Cc2ccc(Cl)cc2)C1=O (centres undefined)	HTR5A inv ag 77.0, MOR-DOR inv ag 80.0
NS(=O)(=O)c1ccc(NC2=CC(=O)C(=O)c3ccccc32)cc1	HTR5A ag ctr 9.6
O=C(O)CCC(=O)N1CCN(Cc2ccc3c(c2)OCO3)CC1	HTR5A ag ctr 12
CCN1CCN(c2ccc(NC(=O)c3ccc4c(c3)[nH]c(=O)n4Cc3ccc(F)cc3)cc2)CC1	HTR5A ag ctr 12.0
COc1cccc(NC(=O)CSCC(=O)O)c1	HTR5A ag ctr 13.7
O=C(NC1CCCCC1)NC1(C(=O)NCCCN2CCOCC2)CCCCC1	HTR5A ag ctr 10.5
CCN1CCc2c(sc(NC(=O)Cc3ccccc3)c2C(N)=O)C1	none (no result: A1 inh)
O=C1Nc2ccccc2C1(c1ccccc1)c1ccccc1	OPRM1-OPRD1 ag 29.3, HTR5A ag ctr 39.1
COc1ccc(NS(=O)(=O)c2cc(C(=O)O)ccc2C)cc1	HTR5A ag ctr 12.0
O=C(CCNS(=O)(=O)c1ccc(Br)cc1)NCc1ccc(Cl)cc1	none
O=C(Nc1ccccc1Cl)NC1(C(=O)NCCCN2CCOCC2)CCCCC1	none

Source: PubChem
